Test results taken from PubChem BioAssay AID1159580 (chemical genetic matrix, 2015).
“And” between values parts separate entries of the source, which are not always exact repeats. Equal entries are not always repeated. Hit rate of the full screen: of about 5,500 compounds, about 2,000 (36%) were called active. Not shown: some 18% with an inconclusive outcome. Cut-off read from the data, not from the text of the source: active = normalized growth mostly below about 0.91 (no sharp cut-off); inconclusive = no clear call, values can overlap the other calls; inactive = mostly above about 0.92. This is one part of the list.

Assay: chemical genetic growth profiling, strain panel (AID 1159580);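 note: tested at 20 µM; growth read once vehicle control cultures reached saturation at 30 °C; 1 = growth at the plate median or of vehicle wells; lower values mean less growth of the strain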
Conditions: growth OD

Measured: normalized growth

CNCCCC12CCC(c3ccccc31)c1ccccc12
inactive: S. cerevisiae deletion strains, locus YJR075W, strain HOC1, active compounds read low 0.991 and 0.989 | S. cerevisiae deletion strains, locus YKL009W, strain mrt4, active compounds read low 0.978 | S. cerevisiae deletion strains, locus YKL068W, active compounds read low 0.983 | S. cerevisiae deletion strains, locus YKL085W, strain MDH1 (second series), active compounds read low 0.982 | S. cerevisiae deletion strains, locus YKL085W, strain MDH1, active compounds read low 0.982 | S. cerevisiae deletion strains, locus YKL160W, strain elf1, active compounds read low 0.968 | S. cerevisiae deletion strains, locus YKR001C, strain vps1, active compounds read low 1.02 | S. cerevisiae deletion strains, locus YKR026C, strain gcn3, active compounds read low 0.979 | S. cerevisiae deletion strains, locus YKR091W, strain srl3, active compounds read low 0.973 | S. cerevisiae deletion strains, locus YLL001W, strain dnm1, active compounds read low 1.01 | S. cerevisiae deletion strains, locus YLL026W, active compounds read low 0.97 | S. cerevisiae deletion strains, locus YLL041C, strain sdh2, active compounds read low 0.98 | S. cerevisiae deletion strains, locus YLR027C, strain aat2, active compounds read low 0.964 | S. cerevisiae deletion strains, locus YLR039C, strain RIC1, active compounds read low 1.29 | S. cerevisiae deletion strains, locus YLR058C, strain SHM2, active compounds read low 0.984 | S. cerevisiae deletion strains, locus YLR102C, strain apc9, active compounds read low 0.992 | S. cerevisiae deletion strains, locus YLR113W, strain HOG1, active compounds read low 1.01 | S. cerevisiae deletion strains, locus YLR221C, strain rsa3, active compounds read low 0.998 | S. cerevisiae deletion strains, locus YLR258W, strain gsy2, active compounds read low 0.974 | S. cerevisiae deletion strains, locus YLR262C, strain YPT6 (second series), active compounds read low 0.937 | S. cerevisiae deletion strains, locus YLR262C, strain YPT6, active compounds read low 1.32 | S. cerevisiae deletion strains, locus YLR268W, strain sec22, active compounds read low 0.975 | S. cerevisiae deletion strains, locus YLR320W, strain mms22, active compounds read low 0.992 | S. cerevisiae deletion strains, locus YLR330W, strain CHS5, active compounds read low 0.993 | S. cerevisiae deletion strains, locus YLR342W, strain FKS1 (second series), active compounds read low 0.944 | S. cerevisiae deletion strains, locus YLR342W, strain FKS1, active compounds read low 0.954 | S. cerevisiae deletion strains, locus YLR357W, strain rsc2, active compounds read low 0.968 | S. cerevisiae deletion strains, locus YLR370C, strain arc18, active compounds read low 0.98 | S. cerevisiae deletion strains, locus YLR371W, strain rom2, active compounds read low 0.963 | S. cerevisiae deletion strains, locus YLR384C, strain iki3, active compounds read low 0.989 | S. cerevisiae deletion strains, locus YLR418C, strain cdc73, active compounds read low 0.857 | S. cerevisiae deletion strains, locus YML016C, strain PPZ1, active compounds read low 0.986 | S. cerevisiae deletion strains, locus YML032C, strain rad52, active compounds read low 0.963 | S. cerevisiae deletion strains, locus YML120C, strain ndi1, active compounds read low 0.976 | S. cerevisiae deletion strains, locus YML124C, strain tub3, active compounds read low 0.995 | S. cerevisiae deletion strains, locus YMR058W, strain fet3, active compounds read low 0.952 | S. cerevisiae deletion strains, locus YMR078C, strain ctf18, active compounds read low 0.984 | S. cerevisiae deletion strains, locus YMR125W, strain sto1, active compounds read low 0.939 | S. cerevisiae deletion strains, locus YMR129W, active compounds read low 0.979 | S. cerevisiae deletion strains, locus YMR205C, strain PFK2, active compounds read low 0.999 | S. cerevisiae deletion strains, locus YMR223W, strain ubp8, active compounds read low 0.951 | S. cerevisiae deletion strains, locus YMR231W, strain pep5, active compounds read low 0.985 | S. cerevisiae deletion strains, locus YMR263W, strain SAP30, active compounds read low 0.992 and 1 | S. cerevisiae deletion strains, locus YMR307W, strain GAS1, active compounds read low 0.979 | S. cerevisiae deletion strains, locus YNL067W, strain RPL9B, active compounds read low 1 | S. cerevisiae deletion strains, locus YNL071W, strain lat1, active compounds read low 0.986 | S. cerevisiae deletion strains, locus YNL128W, strain TEP1, active compounds read low 1.03 | S. cerevisiae deletion strains, locus YNL153C, strain GIM3, active compounds read low 1 | S. cerevisiae deletion strains, locus YNL175C, strain NOP13, active compounds read low 1.02 | S. cerevisiae deletion strains, locus YNL183C, strain NPR1, active compounds read low 0.949 | S. cerevisiae deletion strains, locus YNL197C, strain WHI3, active compounds read low 1.03 | S. cerevisiae deletion strains, locus YNL209W, strain ssb2, active compounds read low 0.967 | S. cerevisiae deletion strains, locus YNL224C, strain SQS1, active compounds read low 1.01 | S. cerevisiae deletion strains, locus YNL233W, strain BNI4, active compounds read low 0.954 | S. cerevisiae deletion strains, locus YNL248C, strain rpa49, active compounds read low 0.932 | S. cerevisiae deletion strains, locus YNL250W, strain rad50, active compounds read low 0.982 | S. cerevisiae deletion strains, locus YNL271C, strain bni1, active compounds read low 0.993 | S. cerevisiae deletion strains, locus YNL298W, strain CLA4, active compounds read low 0.967 | S. cerevisiae deletion strains, locus YNL307C, strain MCK1, active compounds read low 0.978 | S. cerevisiae deletion strains, locus YNL322C, strain KRE1 (second series), active compounds read low 0.976 | S. cerevisiae deletion strains, locus YNR049C, strain mso1, active compounds read low 0.971 | S. cerevisiae deletion strains, locus YNR052C, strain pop2, active compounds read low 0.962 | S. cerevisiae deletion strains, locus YOL012C, strain htz1 0.584 | S. cerevisiae deletion strains, locus YOL147C, strain pex11, active compounds read low 0.987 | S. cerevisiae deletion strains, locus YOR001W, strain rrp6, active compounds read low 0.992 | S. cerevisiae deletion strains, locus YOR061W, strain CKA2, active compounds read low 0.991 | S. cerevisiae deletion strains, locus YOR069W, strain VPS5, active compounds read low 0.993 | S. cerevisiae deletion strains, locus YOR070C, strain gyp1, active compounds read low 0.983 | S. cerevisiae deletion strains, locus YOR080W, strain dia2, active compounds read low 0.951 | S. cerevisiae deletion strains, locus YOR083W, strain WHI5 (second series), active compounds read low 0.999 | S. cerevisiae deletion strains, locus YOR083W, strain WHI5, active compounds read low 0.913 | S. cerevisiae deletion strains, locus YOR106W, strain vam3, active compounds read low 0.95 | S. cerevisiae deletion strains, locus YOR136W, strain idh2, active compounds read low 0.99 | S. cerevisiae deletion strains, locus YOR144C, strain elg1, active compounds read low 0.997 | S. cerevisiae deletion strains, locus YOR184W, strain ser1, active compounds read low 1.02 | S. cerevisiae deletion strains, locus YOR231W, strain MKK1, active compounds read low 1.02 | S. cerevisiae deletion strains, locus YOR265W, strain rbl2, active compounds read low 0.983 | S. cerevisiae deletion strains, locus YOR270C, strain vph1, active compounds read low 0.927 | S. cerevisiae deletion strains, locus YOR290C, strain snf2, active compounds read low 0.94 | S. cerevisiae deletion strains, locus YOR316C, strain cot1, active compounds read low 0.991 | S. cerevisiae deletion strains, locus YPL051W, strain arl3, active compounds read low 0.938 | S. cerevisiae deletion strains, locus YPL055C, strain LGE1, active compounds read low 0.982 | S. cerevisiae deletion strains, locus YPL078C, strain atp4, active compounds read low 0.967 | S. cerevisiae deletion strains, locus YPL106C, strain sse1, active compounds read low 0.975 | S. cerevisiae deletion strains, locus YPL240C, strain hsp82, active compounds read low 0.984 | S. cerevisiae deletion strains, locus YPL241C, strain CIN2, active compounds read low 0.991 and 0.996 | S. cerevisiae deletion strains, locus YPL256C, strain CLN2, active compounds read low 0.995 | S. cerevisiae deletion strains, locus YPR119W, strain clb2, active compounds read low 0.992 | S. cerevisiae deletion strains, locus YPR141C, strain kar3, active compounds read low 0.979 | S. cerevisiae deletion strains, locus YPR163C, strain tif3, active compounds read low 0.994 | S. cerevisiae deletion strains, locus YPR167C, strain met16, active compounds read low 0.996 | S. cerevisiae deletion strains, strain wtn01, active compounds read low 0.964 | S. cerevisiae strains, strain wild type, active compounds read low 0.993
